Shown are actives, neighbours in structure and some others; about 9.3% of the full set was active somewhere.
FMDV antiviral – foot and mouth disease virus antiviral activity | FMDV antiviral cell-based qHTS | Potency, µM (titrated, usually from 57.9 µM), inactives show top-dose activity change, negative = inhibition, most hits filed as inhibitors | actives 1.2% (n = 410,000) | AID 1159524; calls by dose curve; tested in HEK293T cells; also: read-out not given here; potency is read from the fitted curve at half-maximal effect; nearly all actives have a fitted effect of over 45% in size
HCMV antiviral – blocks human cytomegalovirus replication; HFF cells, HCMV-luciferase reporter, 72 h; stronger effect = lower value; activity change, negative = inhibition, % at 57.5 µM; actives 4.5% (n = 410,000); in the data active = activity change below about -60%; inconclusive = no clear call, values can overlap the other calls; inactive = above about -39%
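After 16 h attachment at 37C, HFF cells received test compound and HCMV-luciferase (1 PFU/cell); reporter luminescence read 72 h later, data normalized against buffer-only and known inhibitor Salinomycin.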
VACV mCherry inh – inhibitors of vaccinia virus infection (mCherry reporter signal). Vaccinia virus mCherry reporter infection, fluorescence. Potency, µM (titrated, usually from 36.5 µM), inactives show top-dose activity change, negative = inhibition, usual class: inhibitors. actives 0.63% (n = 310,000). AID 720579; calls by dose curve; tested in A549 cells; also: potency is read from the fitted curve at half-maximal effect; nearly all actives have a fitted effect of over 35% in size
Vaccinia Venus – vaccinia inhibition (Venus reporter); Potency, µM (top dose mostly 36.5 µM), inactives show at the top dose activity change, negative = inhibition, usual class: inhibitors; AID 720580; actives 0.46% (n = 330,000); Vaccinia virus Venus reporter expression, fluorescence; calls by dose curve; tested in A549 cells; also: potency is read from the fitted curve at half-maximal effect; nearly all actives have a fitted effect of over 30% in size
Sm TGR block – blocks Schistosoma mansoni thioredoxin glutathione reductase; Potency, µM (series often up to 114 µM), inactives show at the top dose activity change, negative = inhibition, most hits filed as inhibitors; actives 3% (n = 360,000); purified TGR, DTNB reduction, TNB absorbance 405 nm; AID 485364; Q962Y6; also: potency is read from the fitted curve at half-maximal effect; nearly all actives have a fitted effect of over 60% in size
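First, TGR (20 nM dispensed) and NADPH were mixed with compound. Second, a 15 min room-temperature incubation followed. Third, further NADPH and then DTNB were added to start the reaction. Finally, TNB absorbance was monitored kinetically.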
HCV inh – inhibitors of hepatitis C virus infection. Potency, µM (doses to about 41.8 µM), for the others: at the highest dose activity change, negative = inhibition, actives largely listed as inhibitors. Huh7.5.1 HCVcc-Cre infection, luciferase reporter, 44 h. AID 651820. actives 3.4% (n = 340,000); also: potency is read from the fitted curve at half-maximal effect
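Luciferase read-out (15 sec integration) after a 15 min room-temperature substrate step quantifies HCVcc-Cre infection. Cells, 1,000 per well, had compound added 4 h post-plating, then virus at ~0.5 moi, and were cultured 44 h.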
Starred values were filed as active, the others as inactive; [ ] = remark or other dose. Unless noted, calls follow the shape of the dose curve; as a rule, active = well fitted curve in the direction sought with a large enough effect; inconclusive = small, poorly fitted or top-dose-only effect, or another doubt; inactive = no such curve, though single readings can be large; an effect the other way counts as inactive or inconclusive. % is scaled to controls: 0 for no effect and ±100 for the full control effect.

Cc1ccc(CCNS(=O)(=O)c2c(C)nc3sccn3c2=O)cc1 was read as FMDV antiviral -3%, HCMV antiviral 9, VACV mCherry inh -1%, Vaccinia Venus -6%, Sm TGR block 27% and HCV inh 12%.
Screening COc1ccc(-c2nc3cnc(Oc4cccc(Cl)c4)nc3n(C[C@H]3CCCO3)c2=O)cc1 returned FMDV antiviral -9%.
Screening O=C(NC(=S)NCc1ccccc1)c1cccs1 returned FMDV antiviral 18%, HCMV antiviral -8, Sm TGR block 79µM* and HCV inh -10%.
For O=C(NCCC1=CCCCC1)c1coc(=O)c(Br)c1 the results were FMDV antiviral -25%, HCMV antiviral -103*, VACV mCherry inh inactive, Vaccinia Venus -12%, Sm TGR block 4% and HCV inh inconclusive.
For C/C(=N\NC(=O)COc1cccc(C)c1)c1ccc2ccccc2c1O the results were FMDV antiviral 35%, HCMV antiviral -77*, Sm TGR block -2% and HCV inh 11µM*.
Screening O=C(N/N=C/c1ccc(OCc2cnc(Cl)s2)cc1)c1ccncc1 returned FMDV antiviral 12%, HCMV antiviral 9, VACV mCherry inh -27%, Vaccinia Venus -22%, Sm TGR block 4% and HCV inh 11%.
COc1cc(OC)c(NS(=O)(=O)c2cc(C(=O)OC(C)C(=O)NC3CC3)c(Cl)cc2Cl)cc1Cl (stereo not given) was read as FMDV antiviral 10%, HCMV antiviral -18, VACV mCherry inh -2%, Vaccinia Venus -13%, Sm TGR block -5% and HCV inh 11µM*.
Screening O=C1NC2(CCCCCC2)Oc2ccccc21 returned FMDV antiviral -21%, HCMV antiviral -15 and HCV inh -4%.
`Cc1cc(O)c(NC(=O)c2cc([N+](=O)[O-])ccc2Cl)cc1C` gave FMDV antiviral -30%, HCMV antiviral 99, VACV mCherry inh -26%, Vaccinia Venus -12%, Sm TGR block -13% and HCV inh -6%.
Cn1cc(/C=N/NC(=O)COc2ccccc2[N+](=O)[O-])c2ccccc21 was read as FMDV antiviral -13%, HCMV antiviral -64*, Sm TGR block -17% and HCV inh inconclusive.
For Cc1c(O)ccc(/C=N/Nc2ncccc2[N+](=O)[O-])c1O the results were FMDV antiviral -20%, HCMV antiviral -69*, VACV mCherry inh inconclusive, Vaccinia Venus -28%, Sm TGR block -22% and HCV inh inconclusive.
`CCCCn1ccnc1C(=O)c1cc(S(=O)(=O)N2CCOCC2)ccc1C` gave FMDV antiviral -12%, HCMV antiviral -66*, Sm TGR block -12% and HCV inh 11µM*.
Screening O=c1c(-c2ccco2)nc2ccccc2n1C(CCc1ccccc1)c1nc2ccccc2[nH]1 (stereo not given) returned FMDV antiviral -2%, HCMV antiviral -7, VACV mCherry inh inactive and Vaccinia Venus 11%.
`COc1cccc(-c2ccnc(-n3ncc(C(=O)N(C)CCc4ccccn4)c3C)n2)c1` gave FMDV antiviral 6%, VACV mCherry inh -12% and Vaccinia Venus -9%.
For C#CCOCCOCCOCCNc1nc(N2CCN(C(=O)CCCCCCCCCCNC(=O)[C@H](CCCCN)n3cc(CCCC(=O)O)nn3)CC2)nc(N2CCN(C(=O)CCCCCCCCCCNC(=O)[C@H](CCCCN)n3cc(CCCC(=O)O)nn3)CC2)n1 the results were FMDV antiviral 0%, VACV mCherry inh inactive, Vaccinia Venus -19%, Sm TGR block inconclusive and HCV inh inconclusive.

Compound activity: PubChem BioAssay, National Center for Advancing Translational Sciences (NCATS)
